Experimental data from PubChem BioAssay AID1159580 (chemical genetic matrix, 2015).
The campaign covered roughly 5,500 compounds. About 2,000 (36%) were called active. Not shown: some 18% with an inconclusive outcome. No stated cut-off is given here; in the data, active means normalized growth mostly below about 0.91 (no sharp cut-off); inconclusive means no clear call, values can overlap the other calls; inactive means mostly above about 0.92. This is one part of the list.

Test: chemical genetic growth profiling, strain panel (AID 1159580);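 further: tested at 20 µM; growth read once vehicle control cultures reached saturation at 30 °C; 1 = growth at the plate median or of vehicle wells; lower values mean less growth of the strain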
Settings: growth OD

Measured: normalized growth

C=C1C2CC[C@H]3[C@]4(C)C[C@H](OC5OC(CO)C(OS(=O)(=O)O)C(OS(=O)(=O)O)C5OC(=O)CC(C)C)C[C@@H](C(=O)O)[C@H]4CC[C@]3(C2)[C@H]1O (some centres undefined)
inactive: S. cerevisiae deletion strains, locus YJR043C, strain POL32, hits give low values 1 | S. cerevisiae deletion strains, locus YJR075W, strain HOC1, hits give low values 1.01 | S. cerevisiae deletion strains, locus YKL009W, strain mrt4, hits give low values 0.984 | S. cerevisiae deletion strains, locus YKL068W, hits give low values 0.981 | S. cerevisiae deletion strains, locus YKL085W, strain MDH1 (second series), hits give low values 0.97 | S. cerevisiae deletion strains, locus YKL085W, strain MDH1, hits give low values 0.97 | S. cerevisiae deletion strains, locus YKL160W, strain elf1, hits give low values 0.984 | S. cerevisiae deletion strains, locus YKL190W, strain CNB1, hits give low values 1.01 | S. cerevisiae deletion strains, locus YKR001C, strain vps1, hits give low values 0.976 | S. cerevisiae deletion strains, locus YKR026C, strain gcn3, hits give low values 1.01 | S. cerevisiae deletion strains, locus YKR091W, strain srl3, hits give low values 1.01 | S. cerevisiae deletion strains, locus YLL001W, strain dnm1, hits give low values 1.03 | S. cerevisiae deletion strains, locus YLL026W, hits give low values 1.01 | S. cerevisiae deletion strains, locus YLL041C, strain sdh2, hits give low values 1.01 | S. cerevisiae deletion strains, locus YLR027C, strain aat2, hits give low values 1.01 | S. cerevisiae deletion strains, locus YLR039C, strain RIC1, hits give low values 0.99 | S. cerevisiae deletion strains, locus YLR058C, strain SHM2, hits give low values 1.01 | S. cerevisiae deletion strains, locus YLR102C, strain apc9, hits give low values 0.983 | S. cerevisiae deletion strains, locus YLR221C, strain rsa3, hits give low values 0.995 | S. cerevisiae deletion strains, locus YLR258W, strain gsy2, hits give low values 1.02 | S. cerevisiae deletion strains, locus YLR262C, strain YPT6 (second series), hits give low values 1.01 | S. cerevisiae deletion strains, locus YLR262C, strain YPT6, hits give low values 0.994 | S. cerevisiae deletion strains, locus YLR268W, strain sec22, hits give low values 0.987 | S. cerevisiae deletion strains, locus YLR320W, strain mms22, hits give low values 1.01 | S. cerevisiae deletion strains, locus YLR330W, strain CHS5, hits give low values 1.01 | S. cerevisiae deletion strains, locus YLR342W, strain FKS1 (second series), hits give low values 1.01 | S. cerevisiae deletion strains, locus YLR342W, strain FKS1, hits give low values 1.01 | S. cerevisiae deletion strains, locus YLR357W, strain rsc2, hits give low values 0.986 | S. cerevisiae deletion strains, locus YLR370C, strain arc18, hits give low values 1 | S. cerevisiae deletion strains, locus YLR371W, strain rom2, hits give low values 0.987 | S. cerevisiae deletion strains, locus YLR384C, strain iki3, hits give low values 0.991 | S. cerevisiae deletion strains, locus YLR418C, strain cdc73, hits give low values 1 | S. cerevisiae deletion strains, locus YML016C, strain PPZ1, hits give low values 1.01 | S. cerevisiae deletion strains, locus YML032C, strain rad52, hits give low values 0.984 | S. cerevisiae deletion strains, locus YML120C, strain ndi1, hits give low values 1.01 | S. cerevisiae deletion strains, locus YML124C, strain tub3, hits give low values 0.987 | S. cerevisiae deletion strains, locus YMR058W, strain fet3, hits give low values 1.01 | S. cerevisiae deletion strains, locus YMR078C, strain ctf18, hits give low values 0.982 | S. cerevisiae deletion strains, locus YMR125W, strain sto1, hits give low values 1.02 | S. cerevisiae deletion strains, locus YMR129W, hits give low values 0.992 | S. cerevisiae deletion strains, locus YMR205C, strain PFK2, hits give low values 1.03 | S. cerevisiae deletion strains, locus YMR223W, strain ubp8, hits give low values 0.977 | S. cerevisiae deletion strains, locus YMR231W, strain pep5, hits give low values 1.01 | S. cerevisiae deletion strains, locus YMR263W, strain SAP30, hits give low values 1.02 | S. cerevisiae deletion strains, locus YMR307W, strain GAS1, hits give low values 1.05 | S. cerevisiae deletion strains, locus YNL067W, strain RPL9B, hits give low values 1.02 | S. cerevisiae deletion strains, locus YNL071W, strain lat1, hits give low values 1.01 | S. cerevisiae deletion strains, locus YNL128W, strain TEP1, hits give low values 1.02 | S. cerevisiae deletion strains, locus YNL153C, strain GIM3, hits give low values 1.03 | S. cerevisiae deletion strains, locus YNL209W, strain ssb2, hits give low values 1 | S. cerevisiae deletion strains, locus YNL233W, strain BNI4, hits give low values 1.02 | S. cerevisiae deletion strains, locus YNL248C, strain rpa49, hits give low values 0.974 | S. cerevisiae deletion strains, locus YNL250W, strain rad50, hits give low values 0.972 | S. cerevisiae deletion strains, locus YNL271C, strain bni1, hits give low values 0.972 | S. cerevisiae deletion strains, locus YNL298W, strain CLA4, hits give low values 0.977 | S. cerevisiae deletion strains, locus YNL307C, strain MCK1, hits give low values 0.986 | S. cerevisiae deletion strains, locus YNL322C, strain KRE1 (second series), hits give low values 1 | S. cerevisiae deletion strains, locus YNL322C, strain KRE1, hits give low values 1.01 | S. cerevisiae deletion strains, locus YNR049C, strain mso1, hits give low values 1.01 | S. cerevisiae deletion strains, locus YNR052C, strain pop2, hits give low values 0.97 | S. cerevisiae deletion strains, locus YOL006C, strain TOP1, hits give low values 1.07 | S. cerevisiae deletion strains, locus YOL012C, strain htz1 0.954 | S. cerevisiae deletion strains, locus YOL147C, strain pex11, hits give low values 0.992 | S. cerevisiae deletion strains, locus YOR001W, strain rrp6, hits give low values 0.992 | S. cerevisiae deletion strains, locus YOR061W, strain CKA2, hits give low values 1.01 | S. cerevisiae deletion strains, locus YOR069W, strain VPS5, hits give low values 1.01 | S. cerevisiae deletion strains, locus YOR070C, strain gyp1, hits give low values 1 | S. cerevisiae deletion strains, locus YOR080W, strain dia2, hits give low values 1.02 | S. cerevisiae deletion strains, locus YOR083W, strain WHI5, hits give low values 0.976 | S. cerevisiae deletion strains, locus YOR106W, strain vam3, hits give low values 0.991 | S. cerevisiae deletion strains, locus YOR136W, strain idh2, hits give low values 0.988 | S. cerevisiae deletion strains, locus YOR144C, strain elg1, hits give low values 0.99 | S. cerevisiae deletion strains, locus YOR184W, strain ser1, hits give low values 0.958 | S. cerevisiae deletion strains, locus YOR265W, strain rbl2, hits give low values 1.01 | S. cerevisiae deletion strains, locus YOR270C, strain vph1, hits give low values 1.01 | S. cerevisiae deletion strains, locus YOR290C, strain snf2, hits give low values 0.986 | S. cerevisiae deletion strains, locus YOR316C, strain cot1, hits give low values 0.991 | S. cerevisiae deletion strains, locus YPL051W, strain arl3, hits give low values 0.995 | S. cerevisiae deletion strains, locus YPL055C, strain LGE1, hits give low values 1.05 | S. cerevisiae deletion strains, locus YPL078C, strain atp4, hits give low values 0.993 | S. cerevisiae deletion strains, locus YPL106C, strain sse1, hits give low values 1.01 | S. cerevisiae deletion strains, locus YPL240C, strain hsp82, hits give low values 1.01 | S. cerevisiae deletion strains, locus YPL241C, strain CIN2, hits give low values 1.02 | S. cerevisiae deletion strains, locus YPR119W, strain clb2, hits give low values 0.986 | S. cerevisiae deletion strains, locus YPR141C, strain kar3, hits give low values 0.969 | S. cerevisiae deletion strains, locus YPR163C, strain tif3, hits give low values 0.992 | S. cerevisiae deletion strains, locus YPR167C, strain met16, hits give low values 0.985 | S. cerevisiae deletion strains, strain wtn01, hits give low values 0.98 | S. cerevisiae strains, strain wild type, hits give low values 1.01
